Compound activity deposited in PubChem by National Center for Advancing Translational Sciences (NCATS).
Only some compounds are listed: those with a hit (about 19% of all), similar ones and a draw of the others.
DT40 TDP1 CPT – growth inhibition of DT40 Tdp1-/-;hTDP1 cells with camptothecin (screen for TDP1 inhibitors) | chicken DT40 Tdp1-/-;hTDP1 cells + 20 nM CPT, ATP luminescence, 48 h | actives 12% (n = 420,000) | AID 686979 | Potency, µM (doses to about 46.2 µM), for inactives: at the highest dose activity change, negative = growth inhibition, hits mostly inhibitors; also: potency is read from the fitted curve at half-maximal effect; nearly all actives have a fitted effect of over 55% in size
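Chicken DT40 Tdp1-/- cells stably complemented with human TDP1 were seeded at 400 cells/well in medium containing 20 nM camptothecin, exposed to pin-transferred compounds, and grown at 37 °C for at least 48 hr. Viability was read as ATP luminescence.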
uPA generation – blocks generation of uPA at the cell surface; cell surface uPA generation assay, qHTS; AID 540303; Potency, µM (series often up to 38.3 µM), for the others: at the top dose activity change, negative = inhibition, usual class: inhibitors; actives 0.31% (n = 330,000); active = well fitted inhibition curve with a large enough effect; inconclusive = small, poorly fitted or top-dose-only effect; inactive = no such curve, though single readings can be large or run the other way; tested in mouse RAW 264.7 cells; also: potency is read from the fitted curve at half-maximal effect; nearly all actives have a fitted effect of over 55% in size
DT40 TDP1 no CPT – qHTS for Inhibitors of human tyrosyl-DNA phosphodiesterase 1 (TDP1): qHTS in cells in absence of CPT; actives 15% (n = 420,000); AID 686978, 2013; DT40 Tdp1-/- hTDP1 cells, no CPT, ATP luminescence, 48 h; Potency, µM (titrated, usually from 46.2 µM), without a hit: at the highest dose activity change, negative = growth inhibition, usual class: inhibitors; also: potency is read from the fitted curve at half-maximal effect; nearly all actives have a fitted effect of over 55% in size
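Cells were dispensed at 400 per well, compounds added by pin tool, plates incubated ≥48 hr at 37 °C, then CellTiter-Glo added for 30 min at room temperature before luminescence reading. Line: DT40 Tdp1-/- complemented with hTDP1; camptothecin omitted.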
IL-1B inflam inh – blocks inflammasome-driven IL-1 beta release; activity change, % at 57.5 µM; actives 4.7% (n = 360,000); AID 743279; THP-1 LPS/ATP IL-1B secretion, AlphaLISA, 16 h; active compounds read low; in the data active = activity change below about -50%; inconclusive = mostly about -30% to -49%
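Secreted IL-1B measured by AlphaLISA bead assay after 16 h compound exposure of THP-1 cells; compounds (final up to 57.5 uM) added 1 h before LPS (250 ng/mL) and ATP (1.25 mM) stimulation; lower signal means less secretion.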
HT1080 IDH1KD tx – toxicity to HT-1080 IDH1 knockdown cells (counter line) | actives 2% (n = 360,000) | Potency, µM (titrated, usually from 46.1 µM), for the others: top-dose activity, negative = toxicity, most hits filed as cytotoxic | AID 686971 | HT-1080 IDH1 knockdown viability, ATP luminescence, 48 h;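 also: potency is read from the fitted curve at half-maximal effect; 0% = DMSO wells and -100% = cell-free medium wells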
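CellTiter-Glo luminescence after 48 h compound exposure at 37 degrees C of IDH1-knockdown HT-1080 cells in 5% FBS RPMI. %Activity scaled between DMSO wells and cell-free media wells, with curves fitted and assigned curve classes.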
HT1080-NT tox – kills 2HG-producing HT-1080-NT fibrosarcoma cells; HT-1080-NT fibrosarcoma viability, CellTiter-Glo ATP luminescence, 48 h; Potency, µM (highest dose often 46.1 µM), without a hit: top-dose activity, negative = less viability, most hits filed as cytotoxic; actives 1.6% (n = 360,000); AID 686970;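 also: NT is the 2HG producing partner of a matched IDH1 knockdown line; potency is read from the fitted curve at half-maximal effect; 0% = DMSO-treated cells and -100% = media-only wells without cells; nearly all actives have a fitted effect of over 55% in size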
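Compounds were tested in concentration-response format on HT-1080-NT cells for 48 hours at 37 degrees C. Cell viability came from CellTiter-Glo luminescence; curves were classified by r2, response magnitude and activity.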
The depositor's hits bear a star; u = inconclusive; x = no result shown; ! = not confirmed by another sample. Unless noted, calls follow the shape of the dose curve; as a rule, active = well fitted curve in the direction sought with a large enough effect; inconclusive = small, poorly fitted or top-dose-only effect, or another doubt; inactive = no such curve, though single readings can be large; an effect the other way counts as inactive or inconclusive. Unless noted, % is scaled to controls: 0 for no effect and ±100 for the full control effect.

SMILES	DT40 TDP1 CPT	uPA generation	DT40 TDP1 no CPT	IL-1B inflam inh	HT1080 IDH1KD tx	HT1080-NT tox
CCOc1cccc(C2NC(=S)NC(C)=C2C(=O)Nc2ccccc2)c1 (configuration not stated)	u	-8%	23µM*	0	u	u
O=C(N/N=C/c1sc(=O)n(Cc2ccc(Br)cc2)c1Cl)c1ccco1	u	-7%	u	-78*	-10%	-23%
COc1ccc(/C=C/c2c([N+](=O)[O-])c(=O)n(C)c(=O)n2C)cc1O	-29%	-13%	u	-83*	-11%	-3%
Cc1cccc(NC(=O)c2ccc(C)c(S(=O)(=O)N3CCOCC3)c2)n1	5%	-4%	-1%	1	1%	1%
O=C(NCCc1ccc(F)cc1)N[C@@H](Cc1ccccc1)C(=O)O	3%	-23%	4%	8	4%	8%
COc1ccc(-c2cc(C(C)=O)c(C)n2CCC(=O)Nc2cc(Cl)ccc2C)cc1	21µM*	x	18µM*	x	x	x
Cc1ccccc1Oc1nc2ccccn2c(=O)c1/C=C(\C#N)C(=O)Nc1c(C)n(C)n(-c2ccccc2)c1=O	u	-10%	u	0	-18%	-12%
O=C(NCc1ccncc1)[C@@H]1CCCN1C(=O)[C@H]1CCCN1C(=O)c1c(F)cccc1F	-8%	x	-13%	41	4%	13%
O=C(Nc1cccc(C(F)(F)F)c1)NC1CCCCC1	23µM*	-4%	u	-3	u	u
CCOc1ccc(C(=O)Nc2cccc(-c3nc4cccnc4s3)c2C)cc1OCC	-6%	x	-9%	x	x	x
Cc1ccc(C)c(NC(=O)C(=O)NCCc2csc(-c3ccc(C(F)(F)F)cc3)n2)c1	-50%	x	u	x	x	x
Cc1ccc(-n2c(C(C)C)nc3oc4ccccc4c(=O)c3c2=O)cc1	u	u	-11%	4	-11%	-13%
CN(C)c1ccc(/C=N/NC(=O)c2ccc(NC(=O)c3ccccc3)cc2)cc1	23%	1%	u	-28	-17%	-6%
CCOC(=O)C1=C(C)Nc2ccc(C)cc2S1	u	-3%	u	u	-3%	-7%
C(=N\Nc1nc2ccccc2s1)/c1ccc2c(c1)OCO2	-20%	-3%	u	-19	u	-27%
Cc1ccccc1-n1c(C)cc(/C=N/Nc2ccc([N+](=O)[O-])cn2)c1C	26µM*	3%	u	-13	u	23µM*
COCCCNC(=O)CCCn1c(SCC(=O)c2ccc(F)cc2)nc2c(sc3ccccc32)c1=O	5%	x	-2%	x	x	x
Cc1ccc2c(=O)cc(C(=O)Nc3sc4c(c3C(=O)NCC3CCCO3)CCCC4)oc2c1C (configuration not stated)	-3%	x	-17%	x	x	x
COc1cc(/C=C(\C#N)C(=O)c2ccc(O)c(O)c2)cc(I)c1O	-9%	u	-2%	44	-22%	-4%
COC(=O)c1c(NC(=O)CSc2ccccc2N)sc(C)c1C	u	-5%	u	-62*	-3%	-7%
COC(=O)c1ccc(COC(=O)c2ccc(SC)cc2OC)cc1	u	8%	-21%	22	5%	3%
CSc1nc2ccccc2nc1N(C)S(=O)(=O)c1ccc(C)cc1	u	-2%	u	67	-9%	12%
NC(=O)c1nsc(C(=O)N(c2ccccc2)C(C(=O)NCC2CCCO2)c2cccs2)c1N (configuration not stated)	23µM*	7%	15µM*	-9	13%	0%
CC(C)C[C@]1(c2ccccc2)ON(c2ccccc2C(F)(F)F)C1=O	u	-14%	-14%	-11	-15%	-2%
Cc1ccc(-c2onc(C)c2C)cc1S(=O)(=O)N1c2ccccc2CC1C (configuration not stated)	u	x	16µM*	x	x	x
SMILES	DT40 TDP1 CPT	uPA generation	DT40 TDP1 no CPT	IL-1B inflam inh	HT1080 IDH1KD tx	HT1080-NT tox
CCOc1ccc(N2C(=O)C(c3ccccc3)=C(c3nc4ccccc4s3)C2NC(C)=O)cc1 (configuration not stated)	u	-4%	16µM*	-19	-8%	2%
COc1ccccc1CNC(=O)[C@@H](NC(=O)C1CCN(C(=O)[C@@H]2CCCN2)CC1)C(C)C	15%	14%	-6%	0	3%	4%
O=C(c1cnc2n(c1=O)CCS2)N(C1CCCCC1)C1CCCCC1	u	5%	23µM*	17	2%	13%
CCN(CC)C(=O)CSc1nnc(CSc2ncccn2)n1C	0%	-1%	0%	-9	14%	8%
COc1ccccc1C/C(N)=N/OC(=O)c1ccco1	21µM*	-17%	-2%	-8	-6%	-2%
N#Cc1ccc(CSC2=NCCN2)cc1	21µM*	-17%	23µM*	u	u	-5%
CCc1ccc(C2CC(=O)Nc3c2c(C)nn3-c2nc(C)cc(C)n2)cc1 (configuration not stated)	21µM*	x	21µM*	x	x	x
O=S1(=O)CC(N2CCSCC2)CN1Cc1cn(Cc2cccc(C(F)(F)F)c2)nn1 (configuration not stated)	-4%	x	-10%	17	6%	21%
Cc1oc(-c2cccc(Cl)c2)nc1CSCC(=O)O	16µM*!	-10%	29µM*!	14	0%	-1%
CC(C)CNC(=O)C(=O)Nc1ccc2c(c1)N(S(=O)(=O)c1cccs1)CCC2	u	-9%	u	-6	-7%	-13%
O=C(OCC(=O)c1ccc[nH]1)c1ccc(C(F)(F)F)cc1	11%	5%	-12%	5	24%	10%
CC(=O)Nc1cc(N=Cc2ccc(O)cc2O)c(Cl)cc1Cl	u	-14%	u	-102*	18µM*	u
CCCOc1ccc(C(=O)N(CC(C)C)c2c(N)n(Cc3ccccc3)c(=O)[nH]c2=O)cc1	-14%	2%	-13%	-14	-6%	0%
OCCC1CN(Cc2nc3ccccc3s2)CCN1CCc1ccccc1 (configuration not stated)	u	-2%	26µM*	-2	-10%	-4%
CC(=O)OCC1OC(n2ccc3ccccc32)C(OC(C)=O)C(OC(C)=O)C1OC(C)=O (configuration not stated)	u	0%	u	1	22%	18%
COc1ccc(NC(=O)CN(C)C(=O)/C=C/c2ccc(S(=O)(=O)N3CCCCCC3)cc2)cc1	u	-4%	18µM*	-16	u	-6%
CN1CCN(c2ncc3nc(-c4cccs4)c(=O)n(Cc4cccs4)c3n2)CC1	18µM*	x	u	x	x	x
COc1cc(OC)cc(-c2oc3cccnc3c2C#CCCO)c1	u	u	u	-64*	-2%	-2%
CCc1ccc(NC(=O)CSc2nc(-c3ccccc3Cl)nc3c2Cc2c(CO)cnc(C)c2O3)cc1	u	x	1%	x	x	x
O=C(NCCNC(=O)c1ccc(-c2ccc(Cl)c(Cl)c2)o1)c1cnccn1	u	-8%	15µM*	-74*	u	-15%
CCOc1ccc(N2CC(c3nc4ccccc4n3Cc3cccc(Cl)c3)CC2=O)cc1 (configuration not stated)	u	x	16µM*	x	x	x
